Results: the supplement of paper PMC10849652
About 8,800 targets were measured; listed, in parts, are those with a hit and a random draw of the rest. About 0.5% of all pairs of compound and target were hits. Values without a mark were called inactive.

Columns and labels:
Assay in all cases: log2 fold change, soluble protein after heating vs DMSO (PISA); higher = thermal stabilisation; K562 lysate, 10 uM; active = over 0.2 and 3.5 SD of the protein, either way, in both replicates (recomputed)
erlotinib = compound: C#Cc1cccc(Nc2ncnc3cc(OCCOC)c(OCCOC)cc23)c1 [erlotinib]
In short: (§1)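 A 30 min treatment with 10 μM compound was applied to crude K562 extract at 1 mg/mL protein in PBS pH 7.4 with 1 mM MgCl2. Heating for 3 min spanned 48°C-58°C, after which aliquots were pooled, adjusted to 0.5% NP-40 at 4°C and spun at 21,000xg for 90 min. TMTpro 16plex LC-MS/MS of the supernatant, with channel sums equalised, gave values recorded as log-two fold change in thermal stability against solvent controls, from duplicates.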

[1] = compound: C1=CC(=CC=C1C2=NC3=C(N2)C=C(C=C3)C(=O)N)OC4=CC=C(C=C4)Cl
In short: as §1

[2] = compound: C1=CC=C(C=C1)C2=NC(=C(N2)C3=CC=NC=C3)C4=CC(=C(C=C4)Cl)O
In short: as §1

IRAK-1-4 Inhibitor I = compound: C1COCCN1CCN2C3=CC=CC=C3N=C2NC(=O)C4=CC(=CC=C4)[N+](=O)[O-] [IRAK-1-4 Inhibitor I]
In short: as §1

[3] = compound: CC(=O)c1cnc2ccc(-c3cc(Cl)c(O)c(Cl)c3)nc2c1N[C@H]1CC[C@H](CN(C)C)CC1
In short: as §1

ralimetinib = compound: CC(C)(C)Cn1c(N)nc2ccc(-c3[nH]c(C(C)(C)C)nc3-c3ccc(F)cc3)nc21 [ralimetinib]
In short: as §1

[4] = compound: CC(C)(O)CC(=O)NCCn1ccc2ncnc(Nc3ccc(Oc4cccc(C(F)(F)F)c4)c(Cl)c3)c21
In short: as §1

[5] = compound: CC(C)C1=C2N=C(C=C(N2N=C1)NCC3=CC=CC=C3)NCCCCCCN
In short: as §1

[6] = compound: CC1=C(C(CC(=O)N1)C2=CC=C(C=C2)C(F)(F)F)C(=O)NC3=C(C=C4C(=C3)C=NN4)F
In short: as §1

[7] = compound: CC1=C(C2=C(C=C1)C(=O)C3=CC=CC=C3N2CCCN)C
In short: as §1

[8] = compound: CC1=C(C=C(C=C1)NC(=O)C2=CC(=CC=C2)N(C)C)NC(=O)C3=CC=C(C=C3)O
In short: as §1

[9] = compound: CC1=CC=C(C=C1)SC2=C3C=C(SC3=CN=C2)C(=O)N
In short: as §1

[10] = compound: C/C(=N\NC(=O)C1=CC(=CC=C1)S(=O)(=O)N2CCOCC2)/C3=C(C=CC(=C3)Cl)O
In short: as §1

[11] = compound: C1=CC2=C(C=CC(=C2)/C=C\3/C(=O)NC(=NCC4=CC=CS4)S3)N=C1
In short: as §1

[12] = compound: C1=CC=C2C(=C1)C3=NNC4=CC=CC(=C43)C2=O
In short: as §1

[13] = compound: C1CCN(C1)C(=O)NC2=CC=CC(=C2)NC3=NC=C(C(=N3)NCCC4=CN=CN4)Br
In short: as §1

[14] = compound: C1CN(CCC1(CC2=CC=C(C=C2)Cl)N)C3=NC=NC4=C3C=CN4
In short: as §1

[15] = compound: C1=CC2=NC=CN=C2C=C1/C=C/3\C(=O)NC(=O)S3
In short: as §1

ibrutinib = compound: C=CC(=O)N1CCC[C@@H](n2nc(-c3ccc(Oc4ccccc4)cc3)c3c(N)ncnc32)C1 [ibrutinib]
In short: as §1

[16] = compound: CC1=C(C=C(C=C1)NC(=O)C2=CC(=CC=C2)C(C)(C)C#N)NC3=CC4=C(C=C3)N=CN(C4=O)C
In short: as §1

UniProt Q9UGL1, sequence (Q9UGL1 whole entry, looked up): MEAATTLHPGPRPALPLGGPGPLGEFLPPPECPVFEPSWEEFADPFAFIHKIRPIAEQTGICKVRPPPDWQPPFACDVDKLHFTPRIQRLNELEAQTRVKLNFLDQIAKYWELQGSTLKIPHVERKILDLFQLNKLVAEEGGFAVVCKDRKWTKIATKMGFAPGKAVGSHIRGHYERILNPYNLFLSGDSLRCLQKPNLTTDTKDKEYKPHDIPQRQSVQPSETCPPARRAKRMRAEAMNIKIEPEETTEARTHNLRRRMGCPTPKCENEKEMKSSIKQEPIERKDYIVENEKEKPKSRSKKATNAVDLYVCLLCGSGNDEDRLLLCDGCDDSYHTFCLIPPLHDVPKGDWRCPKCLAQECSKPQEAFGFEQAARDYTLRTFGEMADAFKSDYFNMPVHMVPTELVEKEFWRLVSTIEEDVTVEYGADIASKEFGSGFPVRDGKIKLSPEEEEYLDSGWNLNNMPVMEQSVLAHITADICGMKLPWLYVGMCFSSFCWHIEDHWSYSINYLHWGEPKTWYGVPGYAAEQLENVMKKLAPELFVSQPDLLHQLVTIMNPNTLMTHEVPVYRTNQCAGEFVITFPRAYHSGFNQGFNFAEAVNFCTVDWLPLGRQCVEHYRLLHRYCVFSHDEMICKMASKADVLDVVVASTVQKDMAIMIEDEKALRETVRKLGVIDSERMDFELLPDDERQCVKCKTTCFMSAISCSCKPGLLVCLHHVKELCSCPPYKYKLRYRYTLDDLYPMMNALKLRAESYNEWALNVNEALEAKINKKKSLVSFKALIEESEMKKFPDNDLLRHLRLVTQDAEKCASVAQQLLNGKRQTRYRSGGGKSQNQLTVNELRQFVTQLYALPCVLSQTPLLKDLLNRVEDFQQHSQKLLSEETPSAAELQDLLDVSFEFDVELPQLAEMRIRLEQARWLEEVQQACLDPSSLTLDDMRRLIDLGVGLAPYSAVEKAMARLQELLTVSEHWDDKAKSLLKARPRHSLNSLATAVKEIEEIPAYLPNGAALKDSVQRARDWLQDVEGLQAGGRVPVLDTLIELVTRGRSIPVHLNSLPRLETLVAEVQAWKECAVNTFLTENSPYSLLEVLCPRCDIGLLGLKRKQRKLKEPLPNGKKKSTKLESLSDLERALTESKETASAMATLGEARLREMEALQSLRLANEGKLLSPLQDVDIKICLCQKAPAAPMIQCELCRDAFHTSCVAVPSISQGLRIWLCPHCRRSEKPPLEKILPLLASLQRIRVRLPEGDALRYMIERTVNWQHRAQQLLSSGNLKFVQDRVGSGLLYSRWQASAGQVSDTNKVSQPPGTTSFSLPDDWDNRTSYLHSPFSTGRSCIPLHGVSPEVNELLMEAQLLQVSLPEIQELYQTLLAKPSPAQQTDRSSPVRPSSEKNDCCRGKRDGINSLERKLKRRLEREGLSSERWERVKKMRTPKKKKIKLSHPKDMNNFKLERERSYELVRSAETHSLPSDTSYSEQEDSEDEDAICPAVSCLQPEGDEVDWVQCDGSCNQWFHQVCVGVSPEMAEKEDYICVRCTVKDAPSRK
UniProt P42858, sequence (P42858 whole entry, looked up): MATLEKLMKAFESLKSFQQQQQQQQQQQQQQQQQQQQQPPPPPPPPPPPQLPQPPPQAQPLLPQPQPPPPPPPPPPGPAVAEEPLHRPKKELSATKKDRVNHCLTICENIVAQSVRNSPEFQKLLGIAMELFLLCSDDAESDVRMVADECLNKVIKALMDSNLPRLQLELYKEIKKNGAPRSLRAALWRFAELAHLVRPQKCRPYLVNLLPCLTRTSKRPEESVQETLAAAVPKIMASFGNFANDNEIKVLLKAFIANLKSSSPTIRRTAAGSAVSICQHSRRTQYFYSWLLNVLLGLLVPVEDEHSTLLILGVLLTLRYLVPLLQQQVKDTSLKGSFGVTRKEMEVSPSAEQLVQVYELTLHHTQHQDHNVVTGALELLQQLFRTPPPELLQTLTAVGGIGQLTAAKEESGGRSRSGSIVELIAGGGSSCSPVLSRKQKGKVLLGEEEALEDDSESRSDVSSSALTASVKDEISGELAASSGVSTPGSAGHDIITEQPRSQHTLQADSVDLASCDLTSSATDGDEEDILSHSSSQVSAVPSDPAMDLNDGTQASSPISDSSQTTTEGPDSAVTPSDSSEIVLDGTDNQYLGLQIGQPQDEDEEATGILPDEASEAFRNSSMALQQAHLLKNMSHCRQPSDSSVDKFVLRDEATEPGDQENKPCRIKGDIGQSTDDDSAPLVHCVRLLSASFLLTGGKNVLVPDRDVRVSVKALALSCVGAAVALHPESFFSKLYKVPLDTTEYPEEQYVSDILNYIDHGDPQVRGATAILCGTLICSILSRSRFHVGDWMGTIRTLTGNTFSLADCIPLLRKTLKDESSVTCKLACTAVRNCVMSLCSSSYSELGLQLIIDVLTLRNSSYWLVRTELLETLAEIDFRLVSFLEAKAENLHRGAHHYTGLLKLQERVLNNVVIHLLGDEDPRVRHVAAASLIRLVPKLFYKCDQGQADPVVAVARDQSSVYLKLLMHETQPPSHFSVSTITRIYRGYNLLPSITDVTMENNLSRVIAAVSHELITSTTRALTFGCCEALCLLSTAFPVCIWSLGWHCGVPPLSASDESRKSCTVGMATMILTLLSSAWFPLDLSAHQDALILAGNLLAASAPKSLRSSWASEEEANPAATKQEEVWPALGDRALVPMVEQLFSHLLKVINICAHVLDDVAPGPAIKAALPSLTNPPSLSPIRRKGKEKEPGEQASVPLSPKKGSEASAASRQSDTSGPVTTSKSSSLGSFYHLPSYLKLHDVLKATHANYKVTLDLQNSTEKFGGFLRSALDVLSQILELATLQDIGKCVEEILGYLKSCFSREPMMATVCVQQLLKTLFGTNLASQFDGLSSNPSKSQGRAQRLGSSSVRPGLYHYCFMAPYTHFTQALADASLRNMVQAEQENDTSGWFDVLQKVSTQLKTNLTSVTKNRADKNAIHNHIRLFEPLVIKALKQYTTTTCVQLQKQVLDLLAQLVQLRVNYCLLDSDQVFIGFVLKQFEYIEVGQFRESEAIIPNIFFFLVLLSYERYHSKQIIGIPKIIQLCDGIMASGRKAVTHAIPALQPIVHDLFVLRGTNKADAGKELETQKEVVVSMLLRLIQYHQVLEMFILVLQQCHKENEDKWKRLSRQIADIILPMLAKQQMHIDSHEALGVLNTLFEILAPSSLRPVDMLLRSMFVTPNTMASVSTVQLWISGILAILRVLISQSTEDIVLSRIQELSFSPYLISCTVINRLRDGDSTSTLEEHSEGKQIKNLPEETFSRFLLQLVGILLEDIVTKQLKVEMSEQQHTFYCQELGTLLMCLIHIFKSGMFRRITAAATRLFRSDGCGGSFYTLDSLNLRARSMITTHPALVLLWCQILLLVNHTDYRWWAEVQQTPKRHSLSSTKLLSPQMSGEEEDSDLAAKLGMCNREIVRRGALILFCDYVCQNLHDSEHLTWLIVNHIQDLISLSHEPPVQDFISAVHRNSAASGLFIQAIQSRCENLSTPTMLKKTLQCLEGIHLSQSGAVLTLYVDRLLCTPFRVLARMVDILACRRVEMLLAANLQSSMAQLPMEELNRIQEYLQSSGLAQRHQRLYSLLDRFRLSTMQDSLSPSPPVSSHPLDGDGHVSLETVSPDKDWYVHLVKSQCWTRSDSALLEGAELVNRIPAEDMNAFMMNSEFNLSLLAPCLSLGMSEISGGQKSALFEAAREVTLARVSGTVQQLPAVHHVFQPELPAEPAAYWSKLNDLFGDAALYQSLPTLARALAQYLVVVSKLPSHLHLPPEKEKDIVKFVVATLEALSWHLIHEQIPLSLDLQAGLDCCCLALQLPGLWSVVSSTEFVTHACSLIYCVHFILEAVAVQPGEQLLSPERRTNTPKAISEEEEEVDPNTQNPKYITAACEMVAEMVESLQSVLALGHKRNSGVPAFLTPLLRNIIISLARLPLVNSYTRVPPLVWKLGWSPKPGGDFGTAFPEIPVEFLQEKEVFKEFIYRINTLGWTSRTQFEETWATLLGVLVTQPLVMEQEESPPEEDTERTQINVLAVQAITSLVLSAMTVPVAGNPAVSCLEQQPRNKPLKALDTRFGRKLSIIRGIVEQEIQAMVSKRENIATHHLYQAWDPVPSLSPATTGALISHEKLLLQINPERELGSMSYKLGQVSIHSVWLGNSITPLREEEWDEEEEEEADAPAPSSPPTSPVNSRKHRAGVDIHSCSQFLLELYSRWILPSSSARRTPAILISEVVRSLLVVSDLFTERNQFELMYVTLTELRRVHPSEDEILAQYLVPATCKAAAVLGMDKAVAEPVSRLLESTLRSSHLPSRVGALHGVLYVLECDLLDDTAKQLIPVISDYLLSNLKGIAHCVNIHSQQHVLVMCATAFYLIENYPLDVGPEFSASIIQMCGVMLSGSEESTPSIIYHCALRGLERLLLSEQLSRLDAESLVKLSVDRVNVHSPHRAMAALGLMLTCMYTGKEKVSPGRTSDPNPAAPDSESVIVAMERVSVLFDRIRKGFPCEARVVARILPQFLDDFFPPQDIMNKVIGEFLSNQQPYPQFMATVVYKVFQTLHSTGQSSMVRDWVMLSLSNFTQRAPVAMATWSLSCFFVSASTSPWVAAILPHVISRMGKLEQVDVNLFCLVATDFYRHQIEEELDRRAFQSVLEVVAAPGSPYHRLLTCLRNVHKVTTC
UniProt Q9HAV0, sequence (Q9HAV0 whole entry, looked up): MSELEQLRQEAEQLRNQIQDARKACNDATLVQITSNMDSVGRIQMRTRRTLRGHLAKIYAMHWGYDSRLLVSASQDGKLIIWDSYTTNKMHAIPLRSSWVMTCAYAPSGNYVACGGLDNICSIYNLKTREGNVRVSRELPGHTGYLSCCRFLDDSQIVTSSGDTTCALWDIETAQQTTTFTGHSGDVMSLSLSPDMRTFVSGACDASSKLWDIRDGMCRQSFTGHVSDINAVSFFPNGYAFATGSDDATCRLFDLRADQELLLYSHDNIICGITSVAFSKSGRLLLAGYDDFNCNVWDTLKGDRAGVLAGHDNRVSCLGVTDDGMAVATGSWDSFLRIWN

| Target | log2 fold change (erlotinib) | log2 fold change [1] | log2 fold change [2] | log2 fold change (IRAK-1-4 Inhibitor I) | log2 fold change [3] | log2 fold change (ralimetinib) | log2 fold change [4] | log2 fold change [5] | log2 fold change [6] | log2 fold change [7] | log2 fold change [8] | log2 fold change [9] | log2 fold change [10] | log2 fold change [11] | log2 fold change [12] | log2 fold change [13] | log2 fold change [14] | log2 fold change [15] | log2 fold change (ibrutinib) | log2 fold change [16] |
| --- | --- | --- | --- | --- | --- | --- | --- | --- | --- | --- | --- | --- | --- | --- | --- | --- | --- | --- | --- | --- |
| ITPR2 (UniProt Q14571) | 0.058 | 0.163 | -0.051 | 0.021 | -0.04 | 0.069 | -0.233 | 0.063 | -0.137 | -0.072 | -0.031 | -0.322 | – | – | – | – | – | – | – | – |
| HYDIN (UniProt Q4G0P3) | – | – | 1.34 (active) | 0.712 | -0.076 | 0.148 | -0.071 | – | – | -0.05 | -0.107 | 0.017 | -0.022 | 0.005 | 0.036 | -0.054 | 0.022 | – | – | – |
| H3-3A (UniProt P84243) | 0.038 | 0.048 | – | – | -0.047 | – | – | 0.013 | – | – | – | -0.086 | 0.001 | -0.033 | 0.056 | -0.053 | -0.315 (active) | -0.055 | 0.042 | -0.034 |
| HMGN5 (UniProt Q5JSK9) | – | – | – | – | -0.007 | – | – | – | -0.094 | – | – | -0.005 | – | – | – | 0.008 | -0.076 | -0.128 | 0.051 | – |
| IRS2 (UniProt Q9Y4H2) | 0.04 | -0.099 | 0.143 | -0.009 | -0.209 | 0.014 | 0.047 | 0.03 | 0.049 | -0.079 | -0.051 | 0.254 | – | – | – | – | – | 0.164 | -0.089 | 0.118 |
| KATNBL1 (UniProt Q9H079) | -0.012 | -0.02 | – | – | -0.002 | – | – | 0.156 | -0.029 | -0.002 | – | -0.025 | 0.009 | 0.064 | -0.001 | 0.045 | -0.687 (active) | – | – | 0.082 |
| HNRNPM (UniProt M0R019) | – | – | – | – | – | – | – | – | – | – | – | – | 0.224 | 0.178 | -0.128 | – | – | – | – | – |
| KDM5B isoform 2 (UniProt Q9UGL1) | 0.07 | 0.006 | 0.012 | 0.011 | -0.046 | -0.083 | -0.165 | -0.072 | – | -0.129 | -0.095 | -0.098 | 0.03 | -0.021 | -0.074 | -0.035 | 0.099 | 0.031 | -0.075 | -0.016 |
| IGFBP4 (UniProt P22692) | 0.06 | 0.025 | -0.033 | 0.016 | 0.169 | 0.012 | -0.087 | -0.029 | -0.021 | 0.236 | 0.037 | -0.139 | – | – | – | – | – | 0.218 | 0.035 | 0.123 |
| GYPA, A0A2R8Y7F9 | – | – | – | – | – | – | – | – | – | – | – | – | – | – | – | – | – | 0.066 | -0.019 | – |
| GTPBP6 (UniProt O43824) | – | – | – | – | – | – | – | – | – | -0.617 | – | – | 0.187 | 0.11 | -0.048 | -0.082 | 0.037 | – | – | – |
| GORASP1 (UniProt Q9BQQ3) | -0.081 | -0.019 | 0.01 | -0.023 | 0.137 | -0.01 | -0.011 | 0.019 | 0.038 | 0.027 | -0.034 | -0.02 | -0.026 | 0.05 | -0.057 | 0.049 | 0.018 | – | – | -0.061 |
| HTT (UniProt P42858) | 0.018 | -0.067 | -0.041 | -0.027 | – | 0.065 | 0.008 | -0.032 | 0.047 | -0.032 | 0.04 | – | -0.051 | 0.037 | -0.138 | -0.04 | -0.05 | 0.032 | 0.11 | 0.035 |
| KIAA0930 isoform 2 (UniProt Q6ICG6) | – | – | -0.258 | -0.063 | -0.032 | 0.091 | -0.085 | – | -0.014 | -0.119 | -0.289 | -0.017 | -0.004 | -0.067 | 0.203 | 0.099 | -0.01 | -0.229 | -0.16 | 0.042 |
| HSPA8 (UniProt E9PN89) | 0.02 | -0.004 | 0.082 | -0.055 | -0.051 | 0.034 | -0.215 | 0.007 | -0.036 | 0.017 | 0.231 | -0.083 | – | – | – | -0.045 | -0.043 | -0.095 | 0.081 | 0.093 |
| IPP (UniProt Q9Y573) | -0.04 | -0.017 | 0.025 | -0.035 | 0.042 | 0.14 | -0.056 | -0.073 | – | -0.006 | 0.088 | -0.044 | -0.192 | -0.181 | -0.105 | 0.179 | 0.041 | – | – | – |
| ITPRIP (UniProt Q8IWB1) | 0.218 | -0.16 | – | – | – | – | – | 0.023 | – | 0.041 | – | – | – | – | – | – | – | – | – | – |
| HNRNPD (UniProt D6RF44) | – | – | – | – | – | – | – | – | 0.111 | – | – | – | – | – | – | – | – | – | – | -0.334 |
| GNB4 (UniProt Q9HAV0) | -0.017 | 0.067 | -0.057 | -0.024 | -0.071 | 0.009 | -0.026 | 0 | -0.05 | -0.036 | 0.084 | 0.202 | – | – | – | -0.035 | -0.005 | -0.049 | -0.104 | 0.073 |
